According to PubChem BioAssay (NCATS):
Records with an inconclusive call do not appear. The source made the active and inactive calls. Calls come from the whole dose curve; as a rule, active = well fitted curve in the direction sought with a large enough effect; inconclusive = small, poorly fitted or top-dose-only effect, or another doubt; inactive = no such curve, though single readings can be large; an effect the other way counts as inactive or inconclusive.

Key:
[1] = molecular target: Luciferin 4-monooxygenase (Photinus pyralis) (UniProt P08659); test: Primary firefly luciferase (FLuc) qHTS assay for identification of artifact compounds. (AID 1845220); note: nearly all actives have a fitted effect of over 60% in size; note: potency is the fitted concentration of half-maximal effect
Procedure, shortened: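 Titrated compounds were incubated 15 min at RT, protected from light, with luciferin and ATP at 10 uM; reaction started with 10 nM FLuc, luminescence imaged at 5 min, and concentration-response fitted by Hill equation.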

[2] = Primary fluorescence-based thiol-reactive (MSTI) qHTS assay for identification of artifact compounds. (AID 1845221); note: nearly all actives have a fitted effect of over 65% in size; note: potency is the fitted concentration of half-maximal effect
Procedure, shortened: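 MSTI probe at 4 uM final in 2% DMSO/PBS pH 7.4; compounds, 1 h at room temperature in dark. Fluorescence Ex/Em 525/598 nm, normalised to Acetyl-MSTI and MSTI, fitted to 4-parameter Hill.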

[3] = system: Nanoluciferase (engineered Oplophorus gracilirostris luciferase); test: Primary Nanoluciferase (NLuc) qHTS assay for identification of artifact compounds. (AID 1845222);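 note: NLuc secreted into diluted conditioned medium of S16 cells; series mostly up to about 54 µM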
Procedure, shortened: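 qHTS format, against NLuc in S16 cell-conditioned medium. Nano-Glo substrate 1:100 was added after 15 min at room temperature. Luminescence was taken after a further 5 min.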

[4] = Primary redox qHTS assay for identification of artifact compounds. (AID 1845223)
Procedure, shortened: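 Redox-cycling detection via DTT (250 uM final) oxidation coupled to Amplex Red (25 uM)/HRP (250 mU/mL) in HBSS. 15 min preincubation plus 30 min after DTT, room temperature. Ex/Em 525/598 nm; 4-parameter Hill fit against DMSO and 10 uM DA3003.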

Measured: Potency

CN1CCC(N(Cc2cccs2)c2ccccc2)CC1
inactive: [1] | [2] | [3] | [4]

Cn1cc(S(C)=O)c(=O)c2ccc(F)cc21 (stereo not given)
inactive: [1] | [2] | [3] | [4]

CCc1cc(S(=O)(=O)O)c2cc(C(C)C)cccc1-2
active: [2] 0.844 µM
inactive: [1] | [3] | [4]

CN(C)C(=O)CNC(=O)Cc1ccccc1
inactive: [1] | [2] | [3] | [4]

CC(=O)OCC(=O)Nc1cc(C#N)cc(NC(=O)COC(C)=O)c1Cl
inactive: [1] | [2] | [3] | [4]

CC(C(O)c1ccccc1)N(C)CCOC(c1ccccc1)c1ccccc1 (stereo not given)
inactive: [1] | [2] | [3] | [4]

O=C1NC2CCCCN2C12CCN(CCCN1c3ccccc3CCc3ccc(Cl)cc31)CC2 (stereo not given)
inactive: [1] | [2] | [3]

CCCCNc1ccc(C(=O)OCCN(CC)CC)cc1
inactive: [1] | [2] | [3] | [4]

CN(CC1(C)CCCO1)S(=O)(=O)c1ccc(Cl)c(S(N)(=O)=O)c1 (stereo not given)
inactive: [1] | [2] | [3] | [4]

CCCCCOc1ccc(C2SC(=O)NC2=O)cc1OCC (stereo not given)
inactive: [1] | [2] | [3] | [4]

CC(C(=O)O)c1ccc(/C=C2\CCCCC2=O)cc1 (stereo not given)
active: [1] 23.9 µM
inactive: [2] | [3] | [4]

CC[N+]1(CC)CCC(=C(c2ccccc2)c2ccccc2)C1C (stereo not given)
inactive: [1] | [2] | [3] | [4]

CCNC(=O)NCCCOc1cccc(CN2CCCCC2)c1
inactive: [1] | [2] | [3] | [4]

Brc1ccc([C@H]2CN3CCSC3=N2)cc1
inactive: [1] | [2] | [3] | [4]

C[C@H](CN1CCCC1)C(=O)c1ccc(C(F)(F)F)cc1
inactive: [1] | [2] | [3] | [4]

C=CC[N+]1([C@H]2C[C@H]3[C@@H]4CC[C@H]5C[C@H](OC(C)=O)[C@@H](N6CCCCC6)C[C@]5(C)[C@H]4CC[C@]3(C)[C@H]2OC(=O)CC)CCCCC1
inactive: [1] | [2] | [3]

COc1cc(NS(=O)(=O)c2ccc(N)cc2)nc(C)n1
inactive: [1] | [2] | [3] | [4]

CCN1CCN(c2cc(-c3ccc(F)cc3)c3c(n2)CCCCCC3)CC1
inactive: [1] | [2] | [3] | [4]
